40 compounds from ChEMBL document CHEMBL3988442, “University of Dundee, Small-Polar-MMV Screening Library” (2021) can be followed below.

The experiment addresses T1, Aspartate--tRNA(Asp/Asn) ligase (Mycobacterium tuberculosis (strain ATCC 25618 / H37Rv)) (UniProt P9WFW3).
T1 sequence (whole entry): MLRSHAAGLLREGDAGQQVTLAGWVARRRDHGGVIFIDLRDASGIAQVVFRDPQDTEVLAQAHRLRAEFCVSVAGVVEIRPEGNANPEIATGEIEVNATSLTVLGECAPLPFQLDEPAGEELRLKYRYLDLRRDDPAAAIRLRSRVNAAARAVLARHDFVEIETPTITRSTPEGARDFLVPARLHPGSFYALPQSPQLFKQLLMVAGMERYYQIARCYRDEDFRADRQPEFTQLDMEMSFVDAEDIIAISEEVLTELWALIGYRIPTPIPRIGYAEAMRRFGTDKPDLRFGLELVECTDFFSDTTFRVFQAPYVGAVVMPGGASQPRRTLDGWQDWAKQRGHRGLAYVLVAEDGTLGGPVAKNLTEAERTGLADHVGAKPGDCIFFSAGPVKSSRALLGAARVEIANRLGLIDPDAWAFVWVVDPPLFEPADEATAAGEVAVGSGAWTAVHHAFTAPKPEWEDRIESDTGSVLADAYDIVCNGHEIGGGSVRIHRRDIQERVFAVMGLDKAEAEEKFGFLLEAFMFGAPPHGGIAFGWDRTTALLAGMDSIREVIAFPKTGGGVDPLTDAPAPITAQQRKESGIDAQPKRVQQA
Nature of the experiment: Assay for Asp RNA synthetase-1 from Mycobacterium tuberculosis. The class given is functional. The arrangement: scale not given: in the data most compounds retested in dose-response had high values. The note with it: 30 µM.
`Cc1oc(C(=O)O)cc1S(=O)(=O)Nc1c(F)cccc1-n1cccn1`: the Percent Effect is -2.17%.

For the compound `CCCC(=O)NCc1cc(Br)c(OC)c(OC)c1`, the Percent Effect is -0.862%.

For `CCN(CC)c1ccc(-c2nc(-c3cccc(OC)c3OC)no2)cn1`, the Percent Effect was -4.22%.

Take `CSc1cccc(CN(C)C(=O)C2CC(=O)N(CCN(C)C)C2)c1` (stereo not given): the Percent Effect was -2.59%.

For the compound `COc1ncccc1NC(=O)N1CCC(CN2CCOCC2)CC1`, the Percent Effect was -3.02%.

For `CCc1nsc(NC2CCCn3nc(COC)nc32)n1` (stereo not given), the Percent Effect is -2.56%.

As to `CC(C)N(C)CC(=O)NC1CCc2nccn2C1` (stereo not given), the Percent Effect turned out to be 1.39%.

In the case of `CC(NC(=O)Cn1cccn1)c1cccnc1` (stereo not given), the Percent Effect was -1.34%.

As to `CCOc1ncccc1CNC(=O)N1CCCC1c1ccncc1` (stereo not given), the Percent Effect was -0.287%.

As to `COc1nc(C)c(C(=O)N(C)Cc2nc(-c3ccccn3)no2)s1`, the Percent Effect was determined as 1.83%.

For the compound `Cc1cc(S(=O)(=O)N2CCCc3ccc(F)cc32)sc1C(=O)O`, the Percent Effect came to 1.87%.

Regarding `Cc1cc(C)n(CC2CCCCN2CC(=O)Nc2cccnc2)n1` (stereo not given), the Percent Effect was -0.655%.

As for `CCC(=O)N1CCc2[nH]cnc2C12CCN(C(=O)c1snnc1C)CC2`, the Percent Effect worked out at 1.62%.

With `O=C(c1ccncc1)N1C[C@@H]2CC[C@H](C1)N(C(=O)N1CCOCC1)C2`, the Percent Effect is 2.77%.

Turning to `Cc1nn(C)cc1C(=O)N1C[C@H]2CC[C@@H]1CN(S(=O)(=O)N(C)C)C2`, the Percent Effect was 1.62%.

For the compound `CC(O)CN1CCN(C(=O)c2cnn(-c3ccc(Cl)cc3)c2)CC1` (stereo not given), the Percent Effect was -5.67%.

Consider `CC(C)CN1CCCn2nc(CNC(=O)c3cccnc3O)cc2C1`, for which the Percent Effect is -2.56%.

Regarding `CN(C)CCCNC(=O)c1cc(Br)c2c(c1)OCCO2`, the Percent Effect came out at 0.724%.

Regarding `Cc1nc(C)n(CC2CCCCN2CC(=O)Nc2nncs2)n1` (stereo not given), the Percent Effect is -3.83%.

`CC(C)n1ccnc1C1CCCN(c2ccccn2)C1` (stereo not given): the Percent Effect was -2.15%.

As to `NC(=O)C1CCN(Cc2cccc(NC(=O)c3ccsc3)c2)CC1`, the Percent Effect is -1.25%.

As to `COC1CCCN(C(=O)Nc2nc(C)n(C)n2)C1` (stereo not given), the Percent Effect was -3.53%.

As to `Cc1cc(F)ccc1OC1(C(=O)O)CCN(Cc2ccncc2)CC1`, the Percent Effect is -3.25%.

On to `c1nc(N2CCCCC2Cn2cncn2)c2ccsc2n1` (stereo not given), for which the Percent Effect was -0.379%.

For the compound `Cc1ccccc1CS(=O)(=O)NCCCN1CCCCC1`, the Percent Effect was -2.17%.

As for `CC(Sc1nnnn1C1CCOCC1)C(=O)NC1CCCCC1` (stereo not given), the Percent Effect was 1.09%.

Regarding `Cc1cc(C)n(-c2cc(N3CCN(C(=O)C(C)(C)C)CC3)nc(C)n2)n1`, the Percent Effect stood at 0.747%.

With `CN(CCO)Cc1nnc(C2CCN(C(=O)c3cccnc3)CC2)n1C`, the Percent Effect is -0.977%.

For `CN(C)c1ccc(CCNC(=O)C2CCC(=O)N(C3CCCC3)C2)cc1` (stereo not given), the Percent Effect was -4.1%.

For the compound `COc1ccc(F)c(CN2CCC3(CCC(=O)N(CC(N)=O)C3)CC2)c1`, the Percent Effect was -3.94%.

Take `COc1ncccc1NC(=O)N1CCC(CNC(C)=O)CC1`: the Percent Effect was -1.39%.

Take `OC1(CN2CCCC2)CCCN(Cc2ccc(F)cc2Cl)C1` (stereo not given): the Percent Effect came out at 4.15%.

As to `Cc1cccc(CN2C[C@H]3OC(=O)N(CCCN4CCOCC4)[C@H]3C2)n1`, the Percent Effect was -2.42%.

Take `O=C(O)c1csc(S(=O)(=O)N2CCCc3ccc(F)cc32)c1`: the Percent Effect worked out at 1.9%.

For the compound `CCS(=O)(=O)c1ccc(N2CCC(NC(=O)c3cnn(C)c3)CC2)cc1`, the Percent Effect was -0.471%.

`Cc1cccnc1NC(=O)C1CCCN1Cc1ccccc1` (stereo not given): the Percent Effect is -1.55%.

Take `Cc1ccc(CNCc2nnc3n2CCCC3C(F)(F)F)o1` (stereo not given): the Percent Effect is 0.425%.

Regarding `Cc1cnn(C2CN(CC(O)c3ccc4c(c3)OCCO4)C2)c1` (stereo not given), the Percent Effect was -4.61%.

As to `CC(C)c1ncc(CN2C[C@@H](CN3CCC(CO)CC3)[C@@H](CO)C2)cn1`, the Percent Effect was -1.92%.

With `CN(Cc1cc[nH]n1)C(=O)c1cccc(CCC(C)(C)O)c1`, the Percent Effect is -0.264%.
